Experimental data from PubChem BioAssay AID1159580 (chemical genetic matrix, 2015).
Out of some 5,500 compounds screened, about 2,000 (36%) were called active. Not shown: some 18% with an inconclusive outcome. No stated cut-off is given here; in the data, active means normalized growth mostly below about 0.91 (no sharp cut-off); inconclusive means no clear call, values can overlap the other calls; inactive means mostly above about 0.92. The list shows a part of the results.

Experiment: chemical genetic growth profiling, strain panel (AID 1159580);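 further: tested at 20 µM; growth read once vehicle control cultures reached saturation at 30 °C; 1 = growth at the plate median or of vehicle wells; lower values mean less growth of the strain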
Settings: S. cerevisiae deletion strains, growth OD

Measured: normalized growth

Cc1cccc(C#Cc2ccccc2)n1
inactive: locus YAL040C, strain CLN3, hits give low values 0.997 | locus YCL061C, strain MRC1 (second series), hits give low values 0.968 | locus YDR363W, strain ESC2, hits give low values 1.05 | locus YER002W, strain NOP16, hits give low values 0.986 | locus YGR078C, strain PAC10, hits give low values 0.978 | locus YMR263W, strain SAP30, hits give low values 0.993 | locus YMR307W, strain GAS1, hits give low values 0.919 | locus YNL128W, strain TEP1, hits give low values 0.992 | locus YNL175C, strain NOP13, hits give low values 0.977 | locus YNL197C, strain WHI3, hits give low values 1 | locus YNL224C, strain SQS1, hits give low values 1 | locus YNL322C, strain KRE1, hits give low values 0.976 | locus YOR083W, strain WHI5 (second series), hits give low values 0.918

CC(C)(CO)C(O)C(=O)NCCCO (stereo not drawn)
inactive: locus YAL021C, strain ccr4, hits give low values 1 | locus YAL026C, strain drs2, hits give low values 1.02 | locus YAL030W, strain snc1, hits give low values 1.02 | locus YBL061C, strain skt5, hits give low values 1.02 | locus YBR009C, strain hhf1, hits give low values 1.03 | locus YBR023C, strain chs3, hits give low values 1.03 | locus YBR171W, strain sec66, hits give low values 1.03 | locus YBR231C, strain swc5, hits give low values 1.02 | locus YBR279W, strain paf1, hits give low values 1.01 | locus YCL011C, strain gbp2, hits give low values 1.02 | locus YCL016C, strain dcc1, hits give low values 1.02 | locus YCL061C, strain MRC1, hits give low values 1.01 | locus YCL069W, strain vba3, hits give low values 1.01 | locus YCR088W, strain abp1, hits give low values 1.01 | locus YDL005C, strain med2, hits give low values 1.01 | locus YDL040C, strain nat1, hits give low values 1.01 | locus YDR001C, strain nth1, hits give low values 1.02 | locus YDR069C, strain doa4, hits give low values 1.02 | locus YDR137W, strain rgp1, hits give low values 1.03 | locus YDR159W, strain sac3, hits give low values 1.03 | locus YDR195W, strain ref2 1.01 | locus YDR297W, strain sur2, hits give low values 1.01 | locus YDR334W, strain swr1, hits give low values 1.01 | locus YDR335W, strain msn5, hits give low values 1.01 | locus YDR392W, strain spt3, hits give low values 1.02 | locus YEL003W, strain gim4, hits give low values 1.02 | locus YEL037C, strain rad23, hits give low values 1.01 | locus YEL061C, strain CIN8 (second series), hits give low values 1.02 | locus YER015W, strain faa2, hits give low values 1.01 | locus YER016W, strain bim1, hits give low values 1.02 | locus YER111C, strain swi4, hits give low values 1.01 | locus YER155C, strain BEM2 (second series), hits give low values 1.04 | locus YFR010W, strain ubp6, hits give low values 1.01 | locus YGL167C, strain pmr1, hits give low values 1.03 | locus YGL173C, strain kem1, hits give low values 1.02 | locus YGL227W, strain vid30, hits give low values 1.02 | locus YGL240W, strain doc1, hits give low values 1.02 | locus YGL253W, strain hxk2, hits give low values 1.02 | locus YHR013C, strain ard1, hits give low values 1.03 | locus YHR027C, strain rpn1, hits give low values 1.02 | locus YHR030C, strain SLT2, hits give low values 1.02 | locus YHR079C, strain IRE1, hits give low values 1.01 | locus YHR142W, strain chs7, hits give low values 1.01 | locus YJL092W, strain hpr5, hits give low values 1.01 | locus YJL095W, strain BCK1 (second series), hits give low values 1.01 | locus YJL095W, strain BCK1, hits give low values 0.995 | locus YJL115W, strain asf1, hits give low values 1.02 | locus YJL129C, strain trk1, hits give low values 1.02 | locus YJL154C, strain vps35, hits give low values 1.01 | locus YJL164C, strain tpk1, hits give low values 1.02 | locus YJL166W, strain qcr8, hits give low values 1.02 | locus YJL187C, strain SWE1, hits give low values 1.01 | locus YJR066W, strain TOR1, hits give low values 0.964 | locus YKL160W, strain elf1, hits give low values 1.01 | locus YKR026C, strain gcn3, hits give low values 0.994 | locus YKR091W, strain srl3, hits give low values 1.01 | locus YLL001W, strain dnm1, hits give low values 1.02 | locus YLL026W, hits give low values 1.02 | locus YLL041C, strain sdh2, hits give low values 1.02 | locus YLR027C, strain aat2, hits give low values 1.02 | locus YLR113W, strain HOG1, hits give low values 0.985 | locus YLR221C, strain rsa3, hits give low values 1.01 | locus YLR258W, strain gsy2, hits give low values 1.02 | locus YLR262C, strain YPT6 (second series), hits give low values 1.02 | locus YLR320W, strain mms22, hits give low values 1.02 | locus YLR342W, strain FKS1, hits give low values 1.01 | locus YLR357W, strain rsc2, hits give low values 1.04 | locus YLR370C, strain arc18, hits give low values 1.02 | locus YLR384C, strain iki3, hits give low values 1.02 | locus YML120C, strain ndi1, hits give low values 1.01 | locus YMR058W, strain fet3, hits give low values 1.01 | locus YMR125W, strain sto1, hits give low values 1.03 | locus YMR129W, hits give low values 1.01 | locus YMR205C, strain PFK2, hits give low values 1.03 | locus YMR231W, strain pep5, hits give low values 1.01 | locus YNL071W, strain lat1, hits give low values 1.02 | locus YNL183C, strain NPR1, hits give low values 0.954 | locus YNL209W, strain ssb2, hits give low values 1.01 | locus YNL248C, strain rpa49, hits give low values 0.992 | locus YNL322C, strain KRE1 (second series), hits give low values 1.01 | locus YNR049C, strain mso1, hits give low values 1.01 | locus YOR001W, strain rrp6, hits give low values 1 | locus YOR070C, strain gyp1, hits give low values 1.01 | locus YOR080W, strain dia2, hits give low values 1.02 | locus YOR083W, strain WHI5, hits give low values 1 | locus YOR106W, strain vam3, hits give low values 1 | locus YOR231W, strain MKK1, hits give low values 1.01 | locus YOR265W, strain rbl2, hits give low values 1.01 | locus YOR270C, strain vph1, hits give low values 1.03 | locus YOR290C, strain snf2, hits give low values 1.03 | locus YPL051W, strain arl3, hits give low values 1.03 | locus YPL078C, strain atp4, hits give low values 1.01 | locus YPL106C, strain sse1, hits give low values 1 | locus YPL240C, strain hsp82, hits give low values 1.01 | locus YPL256C, strain CLN2, hits give low values 0.994
